SMILES strings stand for the structures. The panel holds about 83,000 compounds, 20% with a hit somewhere; the sample as a whole holds those more often.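 How to read the values: 0–100, growth inhibition (40 = 60% inhibited); 0, no net growth; -100 to 0, cell death (-40 = 40% of starting cells died; -100 = all dead).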 Calls of active or inactive are those of the source. The calls were made as follows: active = growth percent below 10; inactive = the rest.

The first experiment concerns PC-3 prostate. In words: NCI-60 one-dose screen, 48 h (100 = growth as untreated, 0 = no growth, -100 = all killed). The conditions noted are these: 10 µM unless noted.
With `COc1ccc2nc(C)cc(Sc3nc4ccccc4s3)c2c1`, the growth is 52.9% (inactive).

In the case of `CCN(CC)CCCC(C)Nc1ccnc2ccc(Oc3ccccc3)cc12` (stereo unspecified), the growth was 84.9% (inactive).

Take `FC(F)(F)c1nn[nH]n1`: the growth is 96.9% (inactive).

As to `CC(C)c1nc2ccccc2n1CC(=O)N/N=C/c1cccc(O)c1`, the growth was 87.9% (inactive).

Take `O=c1c2cc(Br)cc(Br)c2nc(-c2ccc(Cl)cc2)n1/N=C\c1ccccc1F`: the growth was -87.1% (active).

For `C=CCN(CC#N)CC=C`, the growth is 91% (inactive).

On to `COC(=O)[C@@H](Cc1c[nH]c2ccccc12)NC(=O)/C=C/c1ccccc1`, for which the growth is 18.7% (inactive).

As for `CCOC(=O)C(CCCCC(NC(C)=O)(C(=O)OCC)C(=O)OCC)(NC(C)=O)C(=O)OCC`, the growth is 101% (inactive).

As to `COc1ccc(-c2cnnn2-c2nonc2-n2cccc2)cc1`, the growth is 28.8% (inactive).

Consider `CSC1=N/C(=C\c2cccc(OCc3ccc(Cl)cc3)c2)C(=O)N1`, for which the growth is 76% (inactive).

Regarding `COc1ccc([C@H]2c3[nH]c4ccccc4c3C[C@H]3C(=O)N(CCCCCCC(=O)NO)CC(=O)N23)cc1`, the growth is 11.9% (inactive).

In the case of `c1csc(-c2cnc3nonc3n2)c1`, the growth is 66.3% (inactive).

With `CC1(C)CN(CCNc2nccc(-c3c(-c4cccc(O)c4)nc4sccn34)n2)S(=O)(=O)N1`, the growth was 50.8% (inactive).

On to `COc1cc(C2CC(c3ccc(Cl)cc3)=NN2C(C)=O)ccc1Oc1ccnc2cc(Cl)ccc12` (stereo unspecified), for which the growth is 58.3% (inactive).

Regarding `CN(C)CCCn1c(=O)c2cc([N+](=O)[O-])ccc2c2cnc3[nH]ccc3c21`, the growth is 48.4% (inactive).

As to `CN(C)N1C(=O)c2c(Cl)c(Cl)c(Cl)c(Cl)c2C1=O`, the growth is 99.2% (inactive).

On to `CCCCCCCCCCCCNC(=O)N[C@H](C(=O)N[C@H]1/C=C/OCCNC(=O)/C=C/[C@H](C(C)C)NC1=O)C(C)C`, for which the growth is 51.1% (inactive).

Take `COc1ccc2c(c1)sc1nc(-c3ccccc3)c(-c3cccc4ccccc34)n12`: the growth is 24.3% (inactive).

Take `O=C(O)CSc1ccc(NCc2oc(CO)cc(=O)c2O)cc1`: the growth is 98.8% (inactive).

Consider `Oc1ccc(-c2nnc3c4[nH]ccc4ncn23)cc1`, for which the growth is 94.3% (inactive).

Regarding `COc1cccc(N2CCN(c3ncnc4cc[nH]c34)CC2)c1`, the growth is 53% (inactive).

As for `NC(N)=NC1CCCCC1`, the growth was 89.8% (inactive).

Turning to `COc1cc(CN(c2ccc(C)cc2)C2OC(=O)c3ccccc32)cc(OC)c1OC` (stereo unspecified), the growth was 51.8% (inactive).

Regarding `CC(C)(C)OC[C@@H]1N=C(c2ccc(Br)cc2)Nc2nc3ccccn3c2C1=O`, the growth is 53.4% (inactive).

On to `Cc1ccc(Nc2cc(Cl)c([N+](=O)[O-])cc2[N+](=O)[O-])cc1`, for which the growth was 55.3% (inactive).

In the case of `N/C(=C\C(=O)n1nc(-c2ccccc2)cc1N)c1ccccc1`, the growth was 22.6% (inactive).

On to `Nc1nc(N)c2cc(NCc3ccc(Cl)c(Cl)c3)ccc2n1`, for which the growth was -88.7% (active).

For the compound `Cn1c(-c2ccccc2)cc(=O)n1-c1ccccc1`, the growth is 100% (inactive).

In the case of `O=C(Nc1ccncc1)C(=O)c1cn(S(=O)(=O)c2cccc(Cl)c2F)c2ccccc12`, the growth was 75.8% (inactive).

In the case of `O=C(CSc1nnc(Cc2ccccc2Nc2c(Cl)cccc2Cl)n1-c1ccccc1)N1N=C(c2ccc3ccccc3c2)CC1c1ccc(Cl)cc1` (stereo unspecified), the growth was 87.1% (inactive).

In the case of `CSc1ccc(/C=C2\C=C(CC(=O)NCc3ccc(C(=O)c4ccccc4)cc3)c3cc(F)ccc32)cc1`, the growth is 12.4% (inactive).

Consider `C=C1C(=O)O[C@H]2[C@H]1CC/C(COC(=O)NCc1ccc(Cn3c(=O)sn(CCCl)c3=O)cc1)=C\CC[C@@]1(C)O[C@@H]21`, for which the growth is 78.7% (inactive).

Turning to `O=C(O/C(=C/c1ccccc1)C(F)(F)F)c1ccccc1`, the growth is 104% (inactive).

`COc1ccc(N=C2CSc3nnc(-c4cc(F)c(Cl)cc4Cl)n3N2)cc1`: the growth is -55% (active).

For the compound `CCCCCCCCN(CCCCCCCC)C(=O)CCl`, the growth is 85.6% (inactive).

Consider `CC(C)(CCc1ccccn1)C(=O)CCCc1ccccn1`, for which the growth is 89% (inactive).

As to `Cn1cnc([N+](=O)[O-])c1S(=O)(=O)Oc1ccccc1`, the growth was 86.5% (inactive).

In the case of `CCOC(=O)C1=C(C)NC(=S)NC1c1ccccc1` (stereo unspecified), the growth was 115% (inactive).

Another experiment concerns SK-MEL-5 melanoma. Described as above. The settings on record: 10 µM unless noted.
With `COc1ccc2nc(C)cc(Sc3nc4ccccc4s3)c2c1`, the growth is 35.2% (inactive).

Consider `CCN(CC)CCCC(C)Nc1ccnc2ccc(Oc3ccccc3)cc12` (stereo unspecified), for which the growth was -89% (active).

For the compound `FC(F)(F)c1nn[nH]n1`, the growth is 103% (inactive).

As for `CC(C)c1nc2ccccc2n1CC(=O)N/N=C/c1cccc(O)c1`, the growth is 100% (inactive).

On to `O=c1c2cc(Br)cc(Br)c2nc(-c2ccc(Cl)cc2)n1/N=C\c1ccccc1F`, for which the growth is 89.4% (inactive).

In the case of `C=CCN(CC#N)CC=C`, the growth is 94.9% (inactive).

With `COC(=O)[C@@H](Cc1c[nH]c2ccccc12)NC(=O)/C=C/c1ccccc1`, the growth is 31.4% (inactive).

For `CCOC(=O)C(CCCCC(NC(C)=O)(C(=O)OCC)C(=O)OCC)(NC(C)=O)C(=O)OCC`, the growth is 104% (inactive).

For the compound `COc1ccc(-c2cnnn2-c2nonc2-n2cccc2)cc1`, the growth is 31.9% (inactive).

Consider `CSC1=N/C(=C\c2cccc(OCc3ccc(Cl)cc3)c2)C(=O)N1`, for which the growth was 77.7% (inactive).

As for `COc1ccc([C@H]2c3[nH]c4ccccc4c3C[C@H]3C(=O)N(CCCCCCC(=O)NO)CC(=O)N23)cc1`, the growth was 12.4% (inactive).

As to `c1csc(-c2cnc3nonc3n2)c1`, the growth was 87.9% (inactive).

Turning to `CC1(C)CN(CCNc2nccc(-c3c(-c4cccc(O)c4)nc4sccn34)n2)S(=O)(=O)N1`, the growth is 58.4% (inactive).

On to `COc1cc(C2CC(c3ccc(Cl)cc3)=NN2C(C)=O)ccc1Oc1ccnc2cc(Cl)ccc12` (stereo unspecified), for which the growth was 67.8% (inactive).

Consider `CN(C)CCCn1c(=O)c2cc([N+](=O)[O-])ccc2c2cnc3[nH]ccc3c21`, for which the growth is 69.4% (inactive).

Consider `CN(C)N1C(=O)c2c(Cl)c(Cl)c(Cl)c(Cl)c2C1=O`, for which the growth was 101% (inactive).

As for `CCCCCCCCCCCCNC(=O)N[C@H](C(=O)N[C@H]1/C=C/OCCNC(=O)/C=C/[C@H](C(C)C)NC1=O)C(C)C`, the growth is 46.1% (inactive).

Turning to `COc1ccc2c(c1)sc1nc(-c3ccccc3)c(-c3cccc4ccccc34)n12`, the growth is 24.9% (inactive).

For `O=C(O)CSc1ccc(NCc2oc(CO)cc(=O)c2O)cc1`, the growth is 99.8% (inactive).

On to `Oc1ccc(-c2nnc3c4[nH]ccc4ncn23)cc1`, for which the growth is 104% (inactive).

Regarding `COc1cccc(N2CCN(c3ncnc4cc[nH]c34)CC2)c1`, the growth was -0.321% (active).

As to `NC(N)=NC1CCCCC1`, the growth is 107% (inactive).

For the compound `COc1cc(CN(c2ccc(C)cc2)C2OC(=O)c3ccccc32)cc(OC)c1OC` (stereo unspecified), the growth is 19.9% (inactive).

As for `CC(C)(C)OC[C@@H]1N=C(c2ccc(Br)cc2)Nc2nc3ccccn3c2C1=O`, the growth was 38.4% (inactive).

With `Cc1ccc(Nc2cc(Cl)c([N+](=O)[O-])cc2[N+](=O)[O-])cc1`, the growth is 53.6% (inactive).

Consider `N/C(=C\C(=O)n1nc(-c2ccccc2)cc1N)c1ccccc1`, for which the growth was 32.2% (inactive).

Turning to `Nc1nc(N)c2cc(NCc3ccc(Cl)c(Cl)c3)ccc2n1`, the growth was -97.5% (active).

In the case of `Cn1c(-c2ccccc2)cc(=O)n1-c1ccccc1`, the growth is 104% (inactive).

For `O=C(Nc1ccncc1)C(=O)c1cn(S(=O)(=O)c2cccc(Cl)c2F)c2ccccc12`, the growth is 57.5% (inactive).

With `O=C(CSc1nnc(Cc2ccccc2Nc2c(Cl)cccc2Cl)n1-c1ccccc1)N1N=C(c2ccc3ccccc3c2)CC1c1ccc(Cl)cc1` (stereo unspecified), the growth is 104% (inactive).

Turning to `CSc1ccc(/C=C2\C=C(CC(=O)NCc3ccc(C(=O)c4ccccc4)cc3)c3cc(F)ccc32)cc1`, the growth is -51.4% (active).

Turning to `C=C1C(=O)O[C@H]2[C@H]1CC/C(COC(=O)NCc1ccc(Cn3c(=O)sn(CCCl)c3=O)cc1)=C\CC[C@@]1(C)O[C@@H]21`, the growth was 81.7% (inactive).

Regarding `O=C(O/C(=C/c1ccccc1)C(F)(F)F)c1ccccc1`, the growth was 102% (inactive).

`COc1ccc(N=C2CSc3nnc(-c4cc(F)c(Cl)cc4Cl)n3N2)cc1`: the growth is -63.1% (active).

Regarding `CCCCCCCCN(CCCCCCCC)C(=O)CCl`, the growth was 88.6% (inactive).

For the compound `CC(C)(CCc1ccccn1)C(=O)CCCc1ccccn1`, the growth was 104% (inactive).

In the case of `Cn1cnc([N+](=O)[O-])c1S(=O)(=O)Oc1ccccc1`, the growth was 99.6% (inactive).

Turning to `CCOC(=O)C1=C(C)NC(=S)NC1c1ccccc1` (stereo unspecified), the growth was 103% (inactive).

The record behind these values is PubChem BioAssay (NCI).
